In PubChem BioAssay (NCI) one finds growth data, which are given here for 21 compounds.

About 83,000 compounds went through this panel and 20% of them were active in at least one assay; those are over-represented in the sample as a whole.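 Cells were grown in 96-well plates and exposed to the test compound at a single concentration for 48 hours; results are reported as percent growth, with values below 10 considered active.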 A number with no mark means an inactive call. Activity calls are given as the source filed them.

Some test systems named below: T-47D breast; BT-549 breast; MDA-MB-435 melanoma; SW-620 colon; MCF7 breast; HCT-116 colon; HCC-2998 colon; KM12 colon; MDA-MB-468 breast.
Holding throughout (assay): NCI-60 one-dose screen, 48 h (100 = growth as untreated, 0 = no growth, -100 = all killed)
What all share (conditions): 10 µM unless noted

Regarding `O=c1[nH]c2ccccc2cc1COc1ccc(Nc2nccc(-c3ccc(Cl)cc3)n2)cc1`, the growth in the assay with T-47D breast is 92.2%; in the assay on BT-549 breast, 99.3%; in the assay with MDA-MB-435 melanoma, 102%; with SW-620 colon it was 105%; in the assay on MCF7 breast it was 91.3%; with HCT-116 colon, 96.4%. Moreover, the growth was 116% in the assay on HCC-2998 colon, 99.3% with KM12 colon and 89.6% in the assay on MDA-MB-468 breast.

Turning to `NS(=O)(=O)c1ccc(Nc2nc(SCC(=O)c3ccc(F)cc3)nc3ccccc23)cc1`, the growth in the assay with T-47D breast was 19.5%; in the assay with BT-549 breast, 44.2%; with MDA-MB-435 melanoma it was 0.411% (active); in the assay on SW-620 colon, 50.5%; in the assay with MCF7 breast, 19.1%; in the assay on HCT-116 colon it was 39%. The figures for the growth in the assay on HCC-2998 colon, with KM12 colon and in the assay with MDA-MB-468 breast were 47.5%, 19.4% and 11.4%, respectively.

As to `S=C(Nc1ccccc1)Nc1ccc(OCc2nc3ccc(Cl)cc3[nH]2)cc1`, the growth was 51.5% with T-47D breast; 78.8% with BT-549 breast; 75.2% with MDA-MB-435 melanoma; 73% in the assay on SW-620 colon; 24.8% in the assay with MCF7 breast; 77.5% in the assay on HCT-116 colon. Besides, the growth in the assay on HCC-2998 colon was 104%; in the assay on KM12 colon, 74.7%; in the assay with MDA-MB-468 breast it was 12.1%.

Turning to `C/C(=N/O)c1ccc(NC(=O)CSc2nnc(-c3ccc(-c4nc5ccc(Cl)cc5[nH]4)cc3)o2)cc1`, the growth in the assay with T-47D breast is 11.8%; with BT-549 breast it was 14.2%; in the assay with MDA-MB-435 melanoma, -32.9% (active); in the assay on SW-620 colon it was -54.9% (active); in the assay with MCF7 breast, 3.95% (active); in the assay on HCT-116 colon it was 4.71% (active). Besides, the growth is 71.2% with HCC-2998 colon, 2.42% (active) in the assay with KM12 colon and 64.9% in the assay with MDA-MB-468 breast.

For the compound `Cc1ccc(C2CC(c3ccc(NC(=O)Nc4ccccc4)cc3)=NN2c2ccc(S(C)(=O)=O)cc2)cc1` (centres undefined), the growth in the assay with T-47D breast is 11.9%; in the assay with BT-549 breast, -32.8% (active); in the assay on MDA-MB-435 melanoma, -7.07% (active); with SW-620 colon, -42.6% (active); in the assay with MCF7 breast, -34.3% (active); in the assay with HCT-116 colon, -36.5% (active). For the same compound, the growth in the assay with HCC-2998 colon is -80.7% (active); in the assay with KM12 colon, -2.32% (active); with MDA-MB-468 breast, -1.05% (active).

`COC(=O)c1cccc(Oc2ccc(NC(=O)Nc3cc(C(F)(F)F)ccc3F)cc2)c1`: the growth in the assay on T-47D breast was 47%; with BT-549 breast, 64.7%; in the assay on MDA-MB-435 melanoma it was 92.4%; in the assay on SW-620 colon it was 89.7%; with MCF7 breast, 61.8%; in the assay on HCT-116 colon, 60.7%. Also, the growth with HCC-2998 colon is 96.9%; with KM12 colon it was 75.3%; with MDA-MB-468 breast, 71.5%.

Consider `CCC1(OC(=O)c2ccccc2SSCCOC(=O)CCCCC2SCC3NC(=O)NC32)C(=O)OCc2c1cc1n(c2=O)Cc2cc3ccccc3nc2-1` (centres undefined), for which the growth in the assay on T-47D breast was 33.7%; with BT-549 breast it was 49.4%; in the assay with MDA-MB-435 melanoma it was 70.1%; in the assay on SW-620 colon it was 51.5%; with MCF7 breast, 26.5%; in the assay with HCT-116 colon it was 53.8%. The results for the growth in the assay with HCC-2998 colon, in the assay on KM12 colon and in the assay with MDA-MB-468 breast were 78.7%, 79% and -12.1% (active), respectively.

Turning to `N/C(=N\c1nc2ccccc2s1)NC(=O)Nc1ccccc1F`, the growth was 31.1% with T-47D breast; 30.2% with BT-549 breast; -18.1% (active) in the assay with MDA-MB-435 melanoma; 43% with SW-620 colon; 20.1% in the assay with MCF7 breast; 10.2% in the assay with HCT-116 colon. Besides, the growth in the assay on HCC-2998 colon was 45.9%; with KM12 colon, 22.6%; in the assay on MDA-MB-468 breast it was -12.3% (active).

In the case of `COc1ccccc1NC(=O)c1ccc(NC(=O)CCl)s1`, the growth is 40.6% in the assay with T-47D breast; -57.7% (active) in the assay on BT-549 breast; 0.365% (active) in the assay with MDA-MB-435 melanoma; -18.5% (active) in the assay with SW-620 colon; -35% (active) in the assay with MCF7 breast; -68.5% (active) in the assay with HCT-116 colon. The growth in the assay on HCC-2998 colon was 27.2%; in the assay on KM12 colon it was 25.8%; with MDA-MB-468 breast, -29.6% (active).

On to `CS(=O)(=O)c1ccc(-n2nc(C(=O)NCc3ccccc3)cc2-c2ccc(Cl)cc2)cc1`, for which the growth in the assay with T-47D breast is 66.6%; with BT-549 breast, 143%; in the assay on MDA-MB-435 melanoma it was 91.7%; in the assay with SW-620 colon, 99.8%; in the assay on MCF7 breast, 70.1%; with HCT-116 colon, 69.6%. In addition, the growth is 99.4% in the assay on HCC-2998 colon, 89.2% with KM12 colon and 86.7% in the assay with MDA-MB-468 breast.

Take `O=C(NNC(=O)c1ccc(OCc2nc3ccc(Cl)cc3[nH]2)cc1)Nc1ccc(Cl)c(C(F)(F)F)c1`: the growth is 16.4% in the assay with T-47D breast; 64.7% in the assay on BT-549 breast; 51.4% in the assay with MDA-MB-435 melanoma; 65% with SW-620 colon; 49.5% in the assay with MCF7 breast; 4.53% (active) in the assay with HCT-116 colon. Moreover, the growth with HCC-2998 colon was 73.9%; with KM12 colon, 49.1%; in the assay on MDA-MB-468 breast, 22.4%.

As to `Clc1ccc(-c2nc3ccc(-c4nnc(SCc5ccccc5)o4)cc3[nH]2)cc1`, the growth in the assay with T-47D breast is 7.8% (active); with BT-549 breast it was 58.7%; with MDA-MB-435 melanoma, 62.6%; in the assay on SW-620 colon, 12.9%; in the assay on MCF7 breast, 8.62% (active); in the assay with HCT-116 colon, 2.75% (active). The growth is 39.4% with HCC-2998 colon, 35.5% in the assay with KM12 colon and 11% in the assay on MDA-MB-468 breast.

Turning to `O=CNc1ccc(-n2cnc3cc(-c4ccc(O)cc4)ccc32)cc1`, the growth was 63.6% in the assay on T-47D breast; 93.3% with BT-549 breast; 82.8% in the assay on MDA-MB-435 melanoma; 101% in the assay on SW-620 colon; 71.8% with MCF7 breast; 85.6% in the assay on HCT-116 colon. Moreover, the growth in the assay with HCC-2998 colon is 102%; in the assay with KM12 colon it was 32.4%; in the assay with MDA-MB-468 breast, 86.1%.

In the case of `O=Cc1cncc(-c2ccc3ncnc(N4CCc5cc(F)c(Cl)cc54)c3c2)c1`, the growth in the assay on T-47D breast is 23.7%; in the assay on BT-549 breast, -7.41% (active); with MDA-MB-435 melanoma, 46.2%; with SW-620 colon, 23.4%; in the assay with MCF7 breast, 1.77% (active); in the assay with HCT-116 colon, 33.7%. Moreover, the growth in the assay on HCC-2998 colon was 64%; in the assay with KM12 colon, 81.8%; in the assay with MDA-MB-468 breast, -52.4% (active).

For `Cc1ccc(C2CC(c3ccc(S(=O)(=O)NCCNc4nc(N(C)C)nc(N5CCOCC5)n4)cc3)=Nc3c(N)nc(N)nc3N2)cc1` (centres undefined), the growth was 43.8% in the assay on T-47D breast; 35.2% with BT-549 breast; 63.6% in the assay on MDA-MB-435 melanoma; 81.2% in the assay with SW-620 colon; 27.6% with MCF7 breast; 38.7% in the assay with HCT-116 colon. Moreover, the growth in the assay with HCC-2998 colon was 47.9%; with KM12 colon it was 47.9%; in the assay with MDA-MB-468 breast, 24.2%.

Regarding `C[C@@H]1[C@H]2C[C@@H](C[C@H]1NCc1nc3ccccc3n1C1CCCCCC1)C2(C)C`, the growth in the assay with T-47D breast was 48%; in the assay with BT-549 breast, 72.8%; with MDA-MB-435 melanoma it was 73.6%; with SW-620 colon, 49.6%; with MCF7 breast, 28.1%; in the assay on HCT-116 colon, 23.4%. Also, the growth in the assay with HCC-2998 colon was 37.6%; in the assay on KM12 colon it was 68.6%; with MDA-MB-468 breast, 2.05% (active).

Turning to `CCOC(=O)c1ccc(NC(=S)NC(=O)c2ccc(NC(=O)C(C)C)cc2OC)cc1`, the growth is -0.757% (active) with T-47D breast; -5.7% (active) in the assay with BT-549 breast; 33.7% in the assay with MDA-MB-435 melanoma; 62.6% in the assay with SW-620 colon; 8.31% (active) in the assay on MCF7 breast; 23.6% in the assay with HCT-116 colon. The growth in the assay on HCC-2998 colon is 67.9%; in the assay on KM12 colon it was 30.2%; in the assay on MDA-MB-468 breast it was 3.97% (active).

For the compound `COC(=O)c1c(C(=O)OC)c2ccc3c4ccccc4ccc3n2c1C(=O)OC`, the growth with T-47D breast was 93.7%; in the assay on BT-549 breast, 113%; in the assay with MDA-MB-435 melanoma, 98.7%; with SW-620 colon, 111%; in the assay with MCF7 breast, 85.4%; in the assay with HCT-116 colon, 97.7%. Besides, the results for the growth with HCC-2998 colon, in the assay with KM12 colon and in the assay on MDA-MB-468 breast were 107%, 103% and 89.6%, respectively.

Consider `Cn1cc(-c2cc(N)n3nc(-c4c[nH]c5ccc(F)cc45)cc3n2)c2cc(Br)cnc21`, for which the growth is 54.5% in the assay with T-47D breast; 92.6% in the assay on BT-549 breast; 78.8% in the assay with MDA-MB-435 melanoma; 17.2% with SW-620 colon; 47.1% in the assay on MCF7 breast; -26.9% (active) in the assay with HCT-116 colon. Also, the figures for the growth in the assay on HCC-2998 colon, in the assay with KM12 colon and in the assay on MDA-MB-468 breast were 13.8%, 3.18% (active) and 20.7%, respectively.

For the compound `COc1ccc2[nH]c(O)c(N=NC(=O)c3ccc4nc(-c5ccc(Cl)cc5)[nH]c4c3)c2c1`, the growth with T-47D breast was 13.5%; with BT-549 breast, 34.5%; in the assay with MDA-MB-435 melanoma it was 81.2%; in the assay with SW-620 colon it was 82.6%; with MCF7 breast, 24.5%; in the assay on HCT-116 colon, 51.4%. The results for the growth in the assay with HCC-2998 colon, in the assay on KM12 colon and in the assay on MDA-MB-468 breast were 64.6%, 78.6% and -48.3% (active), respectively.

As for `Cc1ccc(C2CC(c3ccc(NC(=S)Nc4ccccc4)cc3)=NN2c2ccc(S(N)(=O)=O)cc2)cc1` (centres undefined), the growth is 24.5% in the assay with T-47D breast; -10% (active) with BT-549 breast; 23.6% in the assay on MDA-MB-435 melanoma; 19.8% in the assay with SW-620 colon; 2.64% (active) in the assay with MCF7 breast; 10.1% in the assay with HCT-116 colon. Moreover, the growth in the assay on HCC-2998 colon was -16.9% (active); in the assay on KM12 colon, 2.95% (active); in the assay on MDA-MB-468 breast it was 9.79% (active).
